The whole screen tested about 2,300 compounds, of which about 1,400 (61%) were called active. About 29% were inconclusive and are not listed. The call rests on the fitted dose curve; in most records, active means well fitted inhibition curve with a large enough effect; inconclusive means small, poorly fitted or top-dose-only effect, or effect the other way; inactive means no such curve, though single readings can be large or run the other way. The set was probably picked from earlier hits. This is one part of the list.
Assay: Confirmation screen for delayed death inhibitors of the malarial parasite plastid, 96 hour incubation; further: nearly all actives have a fitted effect of over 60% in size
Details: P. falciparum luciferase growth in erythrocytes; series mostly up to 28.7 µM
How it was run: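 Two-generation (96 h, 37 C) exposure of P. falciparum carrying an integrated firefly luciferase reporter in erythrocytes, 0.1% parasitemia and 2% hematocrit final, Albumax-supplemented RPMI. Luminescence decrease measures growth inhibition.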
With CN(C)S(=O)(=O)c1cccc(NC(=S)N/N=C/c2cc(Br)ccc2O)c1 the Potency was 3.98 µM (active). For CC(=O)N(C)C1=C(N2CCOCC2)C(=O)c2ccccc2C1=O, the Potency was 0.0355 µM (active). With Cc1cnc(CNC(=O)c2ccc3oc(Cc4ccc(Cl)cc4)nc3c2)cn1 the Potency was 12.6 µM (active). With CCN(CC)S(=O)(=O)c1ccc(C2=NOC3(C2)N(C)c2ccccc2C3(C)C)cc1 (stereo not drawn) the Potency was 12.6 µM (active). For O=C(O)C1CC=CCC1C(=O)Nc1ccc(S(=O)(=O)N2CCCc3ccccc32)cc1 (stereo not drawn), the Potency was “inactive”. In the case of CN(CCC#N)C(=O)COC(=O)c1ccc2[nH]c3c(c2c1)CCCC3, the Potency is reported as “inactive”. In the case of COCCN(C(=O)CCCC(=O)Nc1ccccn1)C(C(=O)NC1CCCCC1)c1ccc(C)cc1 (stereo not drawn), the Potency is reported as 10 µM (active). In the case of Clc1ccccc1Cn1c(/C=C/c2ccco2)nc2ccccc21, the Potency is reported as 11.2 µM (active). With Cc1ccc(Nc2nc(=O)c3cccnc3s2)c(Br)c1 the Potency was “inactive”. With Cn1c(=O)c(=O)n(C)c2cc(N3CCCCC3)c(NS(=O)(=O)c3ccc(Br)cc3)cc21 the Potency was 12.6 µM (active). For COc1ccc(CCNC(=O)c2cc3c(=O)n4cccc(C)c4nc3n(Cc3ccco3)c2=N)cc1OC, the Potency was 11.2 µM (active). For CCCc1cc(NCc2ccccn2)n2nc(C)c(-c3ccccc3)c2n1, the Potency was 3.55 µM (active). With O=C(Nc1nnc(Cc2ccc(F)cc2)s1)Nc1ccccc1F the Potency was 12.6 µM (active). In the case of CCn1c(=O)n(CC)c2cc(N3CCCC3)c(NC(=O)c3ccc(C)cc3)cc21, the Potency is reported as 7.08 µM (active). In the case of CN(CCNC(=O)c1ccc(CS(=O)(=O)c2ccc(Br)cc2)o1)CCc1ccccc1, the Potency is reported as 2 µM (active). For CCOC(=O)C1=C(C)NC(C)=C(C(=O)OCC)C1c1cc(N)ccc1OC(F)F, the Potency was 5.62 µM (active). For CCOc1ccc(N(C)C(=O)CCc2nnc3ccc(N4CCCCC4)nn23)cc1, the Potency was 7.94 µM (active). In the case of Cc1ccc(C)c(-c2cc(C(=O)Nc3nccs3)c3ccccc3n2)c1, the Potency is reported as 1.12 µM (active). In the case of CCCCNC(=O)c1onc(CSc2ccc(Cl)cc2)c1C(=O)O, the Potency is reported as “inactive”. In the case of O=C(CSc1nnc(COc2ccccc2)n1-c1ccccc1)c1cccs1, the Potency is reported as 11.2 µM (active). In the case of COc1cc2c(cc1OC)CN(C(=O)c1cc(C3CC3)nn1-c1ccccc1)CC2, the Potency is reported as 12.6 µM (active). For O=C(CCl)N1CCN(CC(=O)N2CCCC2)CC1, the Potency was 14.1 µM (active). With O=C(CCN1C(=O)/C(=C\c2ccc(F)cc2)SC1=S)Nc1ccccc1 the Potency was “inactive”. In the case of CCNC(=O)NC(=O)C(C)OC(=O)c1oc2ccccc2c1CSC1CCCCC1 (stereo not drawn), the Potency is reported as “inactive”. For CC(C)c1[nH]nc2c1C(C1C=CCCC1)C(C#N)=C(N)O2 (stereo not drawn), the Potency was 14.1 µM (active). In the case of Cc1ccccc1-n1nc2c(c1NC(=O)C1CCCC1)CS(=O)(=O)C2, the Potency is reported as “inactive”. In the case of CN(C)c1ccc2nc3ccc(=[N+](C)C)cc-3sc2c1, the Potency is reported as 0.0631 µM (active). For O=C(CCCl)Nc1nc2c(s1)CCc1ccccc1-2, the Potency was 11.2 µM (active). With Cc1ccn2c(NC3CCCC3)c(-c3ccccn3)nc2c1 the Potency was 3.16 µM (active). With COc1ccccc1Nc1nnc(SCC(=O)Nc2nc(-c3ccc(F)cc3)cs2)s1 the Potency was 10 µM (active). For O=C(/C=C/c1ccncc1)c1ccc(NC(=O)c2ccccc2F)cc1, the Potency was 12.6 µM (active). In the case of O=C(CN(c1ccc2c(c1)OCCO2)S(=O)(=O)c1ccccc1)NCc1ccc(Cl)cc1, the Potency is reported as 12.6 µM (active). With Cc1cc(NC(=O)CSc2sc3c(O)cc(=O)[nH]c3c2C#N)ccc1Br the Potency was 5.62 µM (active). In the case of CCN(CC(=O)Nc1ccc(S(=O)(=O)N2CCOCC2)cc1)Cc1ccccc1, the Potency is reported as 10 µM (active). For COc1cc(OC)cc(C(=O)Nc2ccc3c(c2)CCCN3C(=O)c2cccs2)c1, the Potency was 11.2 µM (active). In the case of Cc1ccc(C(=O)NCCn2ccc3ccccc32)cc1[N+](=O)[O-], the Potency is reported as “inactive”. In the case of CC(C)c1ccc(/C=C2\SC(=S)N(CCC(=O)N3CCCCC3CCO)C2=O)cc1 (stereo not drawn), the Potency is reported as 1.26 µM (active). With Clc1ccc(-c2c[n+](Cc3ccc(Cl)cc3Cl)c3n2CCCCC3)cc1 the Potency was 0.0794 µM (active). For COc1ccc(OC)c(/C=C/c2c([N+](=O)[O-])c(=O)n(C)c(=O)n2C)c1, the Potency was 12.6 µM (active). In the case of CC(=O)c1cccc(Oc2cc(NN3CCCCC3)c([N+](=O)[O-])cc2[N+](=O)[O-])c1, the Potency is reported as 11.2 µM (active). For Nc1cccc2c1C(=O)N(C(=O)/C=C/c1ccc(F)cc1)C2=O, the Potency was “inactive”. For O=Nc1c(-c2c(O)[nH]c3cc(Br)ccc23)[nH]c2ccccc12, the Potency was 3.16 µM (active). In the case of CCOC(=O)C1=C(NC(=S)NC(=O)c2ccccc2)c2ccccc2CC1(C)CC (stereo not drawn), the Potency is reported as 11.2 µM (active). With CC(C)CN1C2CCCC1CC(NC(=S)NCc1ccco1)C2 (stereo not drawn) the Potency was 10 µM (active). In the case of CCOC(=O)Nc1ccc2c(CNC(C)c3ccccc3OC)cc(=O)oc2c1 (stereo not drawn), the Potency is reported as 12.6 µM (active). In the case of CC(C)N(C(C)C)S(=O)(=O)c1ccc(N2CCc3ccccc3C2)nc1, the Potency is reported as 12.6 µM (active). With Cc1cc(/C=C2/SC(=O)NC2=O)c(C)n1-c1ccc(N2CCOCC2)cc1 the Potency was 12.6 µM (active). With COc1ccc(Cl)cc1/C=C/c1ccc2cccc(O)c2n1 the Potency was 5.62 µM (active). With CCOC(=O)N1CCN(C(=O)c2ccc3c(c2)N(Cc2cc(C)ccc2C)C(=O)c2ccccc2S3=O)CC1 (stereo not drawn) the Potency was 3.98 µM (active). In the case of S=C(NCc1ccncc1)Nc1ccc(Br)cc1Cl, the Potency is reported as 12.6 µM (active). With CC(C)(C)c1cc(C(=O)NNc2cccc(Cl)c2)n(Cc2ccccc2)n1 the Potency was 10 µM (active). In the case of CC(=O)NC(=S)Nc1ccccc1C(=O)NC1CCCCC1, the Potency is reported as 12.6 µM (active). In the case of COc1ccc(-c2cc(CNC(=O)CCl)on2)cc1, the Potency is reported as 1.41 µM (active). In the case of Cc1nc([N+](=O)[O-])c(Br)n1CC(=O)c1ccc(Cl)cc1, the Potency is reported as 7.94 µM (active). In the case of Cn1nnnc1Sc1ncnc2scc(-c3cccc(S(C)(=O)=O)c3)c12, the Potency is reported as 12.6 µM (active). For Cc1c(C(=O)C(=O)N2CCCc3ccccc32)c2ccccc2n1C, the Potency was 12.6 µM (active). For CCCC(=O)N=C1SC2CS(=O)(=O)CC2N1c1ccc(CC)cc1 (stereo not drawn), the Potency was 14.1 µM (active). In the case of O=C(/C=C/c1ccccc1O)c1ccco1, the Potency is reported as “inactive”. For COc1ccccc1-c1coc2cc(OC(=O)N3CCOCC3)ccc2c1=O, the Potency was “inactive”. In the case of O=C(CNC(=O)C1CCCCC1)OC(C(=O)c1ccccc1)c1ccccc1 (stereo not drawn), the Potency is reported as 15.8 µM (active). In the case of O=C(Cn1c(=O)c(=O)n(Cc2ccccc2)c2ccc(Cl)cc21)Nc1cccc(F)c1, the Potency is reported as 12.6 µM (active). With Cc1ccc(NC(=O)c2cc(S(=O)(=O)N3CCc4ccccc43)cn2C)cc1 the Potency was 11.2 µM (active). With CCC(=O)c1ccc(OCC(O)CNC(C)c2ccccc2)cc1 (stereo not drawn) the Potency was 11.2 µM (active). For CCOC(=O)N1C/C(=C\c2ccccc2)C(=O)/C(=C/c2ccccc2)C1, the Potency was 4.47 µM (active). With COc1ccc(NC(=S)N2CCC(Cc3ccccc3)CC2)cc1OC the Potency was 12.6 µM (active). In the case of CCCCn1c(C2CCCCC2)nc2cc3[nH]c(=O)c(C(C)C)nc3cc21, the Potency is reported as 11.2 µM (active). For CN(c1ccccc1)S(=O)(=O)c1cc(C(=O)N2CCN(c3ncccn3)CC2)ccc1Cl, the Potency was 8.91 µM (active). For Cc1cc(C)n(-c2ccc(C(=O)Nc3ccc(S(=O)(=O)NCc4ccco4)cc3)cc2)n1, the Potency was 8.91 µM (active). With COc1cccc(CN2CCN(c3nc4nonc4nc3N3CCCCC3)CC2=O)c1 the Potency was 1.78 µM (active). In the case of CC(C)C1C(=O)CC(c2ccccc2)NC1c1ccccc1 (stereo not drawn), the Potency is reported as 15.8 µM (active). In the case of CN1CCN(C(=O)c2cc(COc3c(F)cccc3F)on2)CC1c1ccccc1 (stereo not drawn), the Potency is reported as “inactive”. For CC(C)(C)NC(=O)CSc1nnc(-c2ccccc2)c(-c2ccccc2)n1, the Potency was 14.1 µM (active). With CCOc1cc(/C=C2/C(=O)ON=C2C)ccc1OCc1ccccc1 the Potency was “inactive”. In the case of CCOC(=O)CSc1nnc(NC(=O)c2cccc([N+](=O)[O-])c2)s1, the Potency is reported as 11.2 µM (active). In the case of c1csc(CNc2ncnc3nc[nH]c23)c1, the Potency is reported as 15.8 µM (active). For Cc1nc(-c2ccccn2)sc1C(=O)Nc1ccc(Cl)c(Cl)c1, the Potency was “inactive”. With CCCNC(=O)c1ccc(S(=O)(=O)c2ccc(OC)cc2)c([N+](=O)[O-])c1 the Potency was 5.01 µM (active). For CO[C@H]1[C@H](O[C@H]2O[C@@H](C)[C@@H](O[C@@H]3C[C@](C)(O)[C@H](O)[C@H](C)O3)[C@@H](N(C)C)[C@@H]2O)[C@@H](CC=O)C[C@@H](C)[C@@H](O[C@H]2CC[C@H](N(C)C)[C@H](C)O2)/C=C\C=C/C[C@@H](C)OC(=O)C[C@H]1O, the Potency was 2.51 µM (active). With COc1ccc(C2c3c(ncn(CCCN4CCOCC4)c3=N)Oc3ccc4ccccc4c32)cc1OC (stereo not drawn) the Potency was 2.24 µM (active). In the case of C=C[C@]1(C)C[C@@H](OC(=O)CSCCN(CC)CC)[C@]2(C)C(C)CC[C@]3(CCC(=O)[C@H]32)[C@@H](C)[C@@H]1O (stereo partly drawn), the Potency is reported as 2 µM (active). For CCOc1ccc(/C=C2\SC(=S)N(C(C(=O)O)c3ccccc3)C2=O)cc1OC (stereo not drawn), the Potency was “inactive”. For CCCC(=O)Nc1nnc(CC(=O)N2CCCC2)s1, the Potency was “inactive”. With O=C(c1ccc(CS(=O)c2ccccc2Cl)o1)N1CCN(c2ccccn2)CC1 (stereo not drawn) the Potency was 1.41 µM (active). With O=C(Nc1ccc(S(=O)(=O)N2CCOCC2)cc1)c1ccc([N+](=O)[O-])o1 the Potency was 3.55 µM (active). In the case of O=C(C1CCC(=O)N1Cc1ccccc1Cl)N1CCN(c2cccc(Cl)c2)CC1 (stereo not drawn), the Potency is reported as 11.2 µM (active). With CCc1cc(SC#N)ccc1N the Potency was 8.91 µM (active). In the case of CCOc1ccc(N(C(=O)c2snc(C(N)=O)c2N)C(C(=O)NCC2CCCO2)c2c[nH]c3ccccc23)cc1 (stereo not drawn), the Potency is reported as 2.82 µM (active). With Cc1cccc(CN2C(=O)c3ccccc3S(=O)(=O)c3ccc(C(=O)NCCCN4CCCC4)cc32)c1 the Potency was 1.58 µM (active).

Reference: PubChem BioAssay AID504848 (National Center for Advancing Translational Sciences (NCATS), 2011)
Potency means the concentration at half of the fitted maximal effect.
